This is part of a sample that, as a whole, favours compounds with a hit. Of some 83,000 tested, about 20% had one in any assay.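 How to read the values: 0–100, growth inhibition (40 = 60% inhibited); 0, no net growth; -100 to 0, cell death (-40 = 40% of starting cells died; -100 = all dead).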 The source made the active and inactive calls. Rule for the calls: active = growth percent below 10; inactive = the rest.
Legend:
Experiment in all cases: NCI-60 one-dose screen, 48 h (100 = growth as untreated, 0 = no growth, -100 = all killed)
Details in all cases: 10 µM unless noted
HCT-15 colon = tested on: HCT-15 colon
HT29 colon = tested on: HT29 colon
SNB-75 CNS = tested on: SNB-75 CNS
SNB-19 CNS = tested on: SNB-19 CNS
U251 CNS = tested on: U251 CNS
PC-3 prostate = tested on: PC-3 prostate
SK-MEL-5 melanoma = tested on: SK-MEL-5 melanoma
UACC-62 melanoma = tested on: UACC-62 melanoma
LOX IMVI melanoma = tested on: LOX IMVI melanoma
SK-MEL-28 melanoma = tested on: SK-MEL-28 melanoma
SK-MEL-2 melanoma = tested on: SK-MEL-2 melanoma
EKVX NSCLC = tested on: EKVX NSCLC
SN12C renal = tested on: SN12C renal
UO-31 renal = tested on: UO-31 renal
TK-10 renal = tested on: TK-10 renal
ACHN renal = tested on: ACHN renal
CAKI-1 renal = tested on: CAKI-1 renal
A498 renal = tested on: A498 renal
CCRF-CEM leukemia = tested on: CCRF-CEM leukemia
MOLT-4 leukemia = tested on: MOLT-4 leukemia

Measured: growth

CCSc1nnc(Nc2ccc(C(C)C)cc2)s1
inactive: HCT-15 colon 48% | HT29 colon 28.9% | SNB-75 CNS 102% | SNB-19 CNS 98.4% | U251 CNS 66% | PC-3 prostate 109% | SK-MEL-5 melanoma 78.9% | UACC-62 melanoma 78.1% | LOX IMVI melanoma 82.5% | SK-MEL-28 melanoma 110% | SK-MEL-2 melanoma 41.3% | EKVX NSCLC 80.5% | SN12C renal 76.7% | UO-31 renal 39.5% | TK-10 renal 96.1% | ACHN renal 91.1% | CAKI-1 renal 83.7% | A498 renal 111% | CCRF-CEM leukemia 70.6% | MOLT-4 leukemia 66.3%

CCCCCCCC/C=C\CCCCCCCCOc1ccccc1CCOP(=O)(O)OCC[N+](C)(C)C
inactive: HCT-15 colon 46.7% | HT29 colon 10.9% | SNB-75 CNS 55.4% | SNB-19 CNS 20.1% | U251 CNS 13.3% | SK-MEL-5 melanoma 69.5% | UACC-62 melanoma 54.2% | LOX IMVI melanoma 60.6% | SK-MEL-28 melanoma 89.1% | SK-MEL-2 melanoma 84.6% | EKVX NSCLC 91.7% | SN12C renal 70.1% | UO-31 renal 65% | ACHN renal 80.6% | CAKI-1 renal 26.9% | A498 renal 82.7% | MOLT-4 leukemia 11.5%
active: PC-3 prostate 0.679% | TK-10 renal 1.11%

COc1cc2c(cc1OCCCCn1c(-c3cc(=O)c4ccccc4o3)nc3ccccc31)N=C[C@@H]1CCCN1C2=O
inactive: HCT-15 colon 106% | HT29 colon 102% | SNB-75 CNS 101% | SNB-19 CNS 93.1% | U251 CNS 75.3% | PC-3 prostate 94.9% | SK-MEL-5 melanoma 93.6% | UACC-62 melanoma 99.4% | LOX IMVI melanoma 68.5% | SK-MEL-28 melanoma 124% | SK-MEL-2 melanoma 26.7% | EKVX NSCLC 129% | SN12C renal 102% | UO-31 renal 35.8% | TK-10 renal 157% | ACHN renal 93.1% | CAKI-1 renal 82.8% | A498 renal 121% | CCRF-CEM leukemia 49.4% | MOLT-4 leukemia 82.4%

CN(C)C1CCC(NC2=CC(=O)C=CC2=O)CC1 (configuration not stated)
inactive: HCT-15 colon 114% | HT29 colon 116% | SNB-75 CNS 86.1% | SNB-19 CNS 115% | U251 CNS 111% | PC-3 prostate 104% | SK-MEL-5 melanoma 106% | UACC-62 melanoma 110% | LOX IMVI melanoma 97.9% | SK-MEL-28 melanoma 113% | SK-MEL-2 melanoma 107% | EKVX NSCLC 111% | SN12C renal 115% | UO-31 renal 92.3% | TK-10 renal 113% | ACHN renal 99.2% | CAKI-1 renal 100% | A498 renal 122% | CCRF-CEM leukemia 107% | MOLT-4 leukemia 102%

CCN1C(=O)N(CC)C2Nn3c(s/c(=C\c4cccc(F)c4)c3=O)=NC21 (configuration not stated)
inactive: HCT-15 colon 56.6% | HT29 colon 39.1% | SNB-19 CNS 80.7% | U251 CNS 73.2% | PC-3 prostate 52.9% | SK-MEL-5 melanoma 42.6% | UACC-62 melanoma 67.7% | LOX IMVI melanoma 69.7% | SK-MEL-28 melanoma 75.6% | SK-MEL-2 melanoma 85.3% | EKVX NSCLC 79% | SN12C renal 79.6% | UO-31 renal 65.1% | TK-10 renal 109% | ACHN renal 66.7% | CAKI-1 renal 48.9% | A498 renal 46.1% | MOLT-4 leukemia 94.9%
active: SNB-75 CNS 6.29%

CCN1C(=O)N(CC)C2Nn3c(s/c(=C4\C(=O)N(C5CCCC5)c5ccccc54)c3=O)=NC21 (configuration not stated)
active: SNB-75 CNS 8.34%
inactive: HCT-15 colon 51.2% | HT29 colon 21.3% | SNB-19 CNS 79.2% | U251 CNS 58.9% | PC-3 prostate 46.5% | SK-MEL-5 melanoma 34.8% | UACC-62 melanoma 61.9% | LOX IMVI melanoma 64.5% | SK-MEL-28 melanoma 73.4% | SK-MEL-2 melanoma 75.9% | EKVX NSCLC 59.7% | SN12C renal 70.6% | UO-31 renal 51.7% | TK-10 renal 88.1% | ACHN renal 59.2% | CAKI-1 renal 32.6% | A498 renal 30.8% | MOLT-4 leukemia 84.4%

CCC(c1cccc(Br)c1)C(C(=O)O)c1ccc(OC)cc1 (configuration not stated)
inactive: HCT-15 colon 83.5% | HT29 colon 106% | SNB-75 CNS 96% | SNB-19 CNS 104% | U251 CNS 90.4% | PC-3 prostate 90.2% | SK-MEL-5 melanoma 94.6% | UACC-62 melanoma 82.9% | LOX IMVI melanoma 95.8% | SK-MEL-28 melanoma 95.8% | SK-MEL-2 melanoma 103% | EKVX NSCLC 100% | SN12C renal 105% | UO-31 renal 90.9% | TK-10 renal 107% | ACHN renal 107% | CAKI-1 renal 93.2% | A498 renal 100% | CCRF-CEM leukemia 110% | MOLT-4 leukemia 111%

CC(Br)C(OC(=O)c1ccccc1Cl)c1cc2c(cc1Br)OCO2 (configuration not stated)
inactive: HCT-15 colon 86.9% | HT29 colon 85.5% | SNB-75 CNS 67.4% | SNB-19 CNS 93.7% | U251 CNS 95.9% | PC-3 prostate 82.8% | SK-MEL-5 melanoma 87% | UACC-62 melanoma 72.5% | LOX IMVI melanoma 92.1% | SK-MEL-28 melanoma 94.5% | SK-MEL-2 melanoma 90.4% | EKVX NSCLC 76.6% | SN12C renal 98.9% | UO-31 renal 49.1% | TK-10 renal 82.1% | ACHN renal 88.2% | CAKI-1 renal 70% | A498 renal 88.5% | CCRF-CEM leukemia 103% | MOLT-4 leukemia 75.6%

From PubChem BioAssay (NCI)
